Assay [1] is described as follows: Caspase-3/7 induction in CHO-K1 cells by small molecules, qHTS assay (AID 1346980). Further: nearly all actives have a fitted effect of over 15% in size. The essentials:
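Wild-type CHO-K1 cells exposed to compounds for 17hr at 37 C, 5% CO2. Caspase-3/7 activity then measured by Caspase-Glo 3/7 luminescence after 30min at room temperature.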

Assay [2] is described as follows: Caspase-3/7 induction in HepG2 cells by small molecules, qHTS cell viability counter screen (AID 1346981). Further: series mostly up to about 92 µM; nearly all actives have a fitted effect of over 30% in size. In outline:
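Treatment of HepG2 cells with DMSO-delivered compounds ran 16 hr at 37 C following a 5-hr pre-incubation of 2,000 cells/well. CellTiter-Fluor fluorescence, read after 1 hr, served as the viability measure in a qHTS format.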

In assay [3] the target is Nuclear receptor subfamily 1 group I member 2 (Homo sapiens) (UniProt O75469). Kind of assay: Human pregnane X receptor (PXR) small molecule agonists, qHTS assay (AID 1346982). Further: nearly all actives have a fitted effect of over 35% in size. Further: potency means the concentration at half of the fitted maximal effect. The essentials: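 Stable HepG2 line reporting PXR-mediated CYP3A4 expression via luciferase. Treatment: 24 hr with compounds in DMSO at 37 C. Detection: ONE-Glo luminescence.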
A general note: Quantitative high-throughput screening tests each substance at several concentrations.

The target of assay [4] is Acetylcholinesterase (Homo sapiens) (UniProt P22303). Kind of assay: Acetylcholinesterase (AChE) small molecule antagonists: colormetric cell-based qHTS assay (AID 1347395; calls by dose curve; further: nearly all actives have a fitted effect of over 30% in size). In outline:
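After overnight attachment at 37 C, SH-SY5Y cells get 30 min compound exposure; detection cocktail (acetylthiocholine, DTNB) then incubates 90 min at 37 C, and absorbance reflects AChE-generated thiocholine.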

The target is the same in assay [5]. Kind of assay: Acetylcholinesterase (AChE) small molecule antagonists: enzyme-based qHTS assay (AID 1347397; calls by dose curve; further: nearly all actives have a fitted effect of over 55% in size). Particulars: Potency: AChE enzyme activity inhibition. In outline: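 Colorimetric DTNB read-out of thiocholine released from acetylthiocholine by recombinant human AChE (50 mU/mL as dispensed). Compounds were preincubated 30 min at RT before substrate/DTNB addition, with a 10 min RT reaction.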

Assay [6] shares this target. Kind of assay: Acetylcholinesterase (AChE) small molecule antagonists: fluorescence cell-based qHTS assay (AID 1347398; calls by dose curve; further: nearly all actives have a fitted effect of over 50% in size). Particulars: Potency: AChE activity. In outline: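 SH-SY5Y, 2,000 cells/well, attached overnight; cmpd 30 min 37 C; acetylthiocholine/Thiolite Green cocktail 40 min RT; fluorescence Ex/Em 490/520 nm.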
Assay [7] has the same target. Kind of assay: Acetylcholinesterase (AChE) small molecule antagonists: enzyme-based qHTS assay with human liver microsomes (AID 1347399; calls by dose curve; further: nearly all actives have a fitted effect of over 60% in size). The settings on record: Potency: qHTS inhibition. The essentials: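 Recombinant human AChE (50 mU/mL in the enzyme mix) and human liver microsomes (0.25 mg/mL final) were preincubated with compound and NADPH (0.25 mg/mL final) for 30 min at 37 C. Acetylthiocholine/DTNB was then added; thiocholine was read colorimetrically after 10 min at room temperature.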

In assay [8] the target is Cytochrome P450 2D6 (Homo sapiens) (UniProt P10635). Kind of assay: Cytochrome P450 Family 2 Subfamily D Member 6 (CYP2D6) small molecule antagonists: luciferase reporter qHTS assay (AID 1671196). Further: nearly all actives have a fitted effect of over 50% in size. Further: potency means the concentration at half of the fitted maximal effect. The essentials:
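Chemicals tested for interference with CYP2D6 activity; proluciferin substrate, NADPH regeneration, 1 h at room temperature, luminescent detection.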
For orientation: In a reporter assay the amount or activity of a reporter protein is the signal.

The target in assay [9] is Cytochrome P450 2C19 (Homo sapiens) (UniProt P33261). Kind of assay: Cytochrome P450 Family 2 Subfamily C Member 19 (CYP2C19) small molecule antagonists: luciferase reporter qHTS assay (AID 1671197). Further: nearly all actives have a fitted effect of over 65% in size. Further: potency means the concentration at half of the fitted maximal effect. The essentials: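 Quantitative high-throughput screen of the Tox21 library using CYP2C19 with proluciferin substrate. Reaction: NADPH regeneration, 37C, 1 h, after 10 min compound preincubation at room temperature. Readout: luminescence.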

Assay [10] deals with Cytochrome P450 3A4 (Homo sapiens) (UniProt P08684). Kind of assay: Cytochrome P450 Family 3 Subfamily A Member 4 (CYP3A4) small molecule antagonists: luciferase reporter qHTS assay (AID 1671201). Further: nearly all actives have a fitted effect of over 50% in size. Further: potency means the concentration at half of the fitted maximal effect. In outline: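 CYP3A4 activity was followed with a P450-Glo proluciferin substrate. Test compounds in DMSO were preincubated 10 min; NADPH regeneration then ran 1 h, and light output was read 20 min after detection reagent.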

In assay [11] the target is Cytochrome P450 2C9 (Homo sapiens) (UniProt P11712). Kind of assay: Cytochrome P450 Family 2 Subfamily C Member 9 (CYP2C9) small molecule antagonists: luciferase reporter qHTS assay (AID 1671198). Further: nearly all actives have a fitted effect of over 50% in size. Further: potency means the concentration at half of the fitted maximal effect. In outline:
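P450-Glo proluciferin substrate with CYP2C9 enzyme; 10 min RT preincubation, then NADPH regeneration 1 h at 37C; luciferin detection reagent 20 min RT, luminescence in relative luminescence units.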

Assay [12] concerns the target Cytochrome P450 1A2 (Homo sapiens) (UniProt P05177). Kind of assay: Cytochrome P450 Family 1 Subfamily A Member 2 (CYP1A2) small molecule antagonists: luciferase reporter qHTS assay (AID 1671199). Further: nearly all actives have a fitted effect of over 50% in size. Further: potency means the concentration at half of the fitted maximal effect. The essentials:
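Read-out is luminescence from luciferin detection reagent (20 min) proportional to CYP1A2 activity; compounds in DMSO preincubated 10 min with enzyme and proluciferin substrate, then NADPH regeneration solution, 1 h, room temperature.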

Assay [13] addresses Voltage-gated inwardly rectifying potassium channel KCNH2 (Homo sapiens) (UniProt Q12809). Kind of assay: Human Ether-a-go-go-Related Gene (hERG) channel small molecule antagonists: fluorescence cell-based qHTS assay (AID 1671200). The essentials:
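In this thallium-flux screen, overnight-cultured U2OS cells bearing the channel are dye-loaded in darkness for an hour, rested 10 min at room temperature, and then monitored kinetically at 480/540 nm for two minutes post-stimulus.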

For assay [14], the target named is Nuclear receptor subfamily 1 group I member 2 (Rattus norvegicus) (UniProt Q9R1A7). Kind of assay: Rat pregnane X receptor (rPXR) activation by small molecules, qHTS assay (AID 1346983). Further: nearly all actives have a fitted effect of over 20% in size. Particulars: rPXR luciferase reporter cells, One-Glo luminescence, 24 h; stronger effect = higher value. In outline:
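Cell-based rPXR activation assay: rPXR cells, 2,000 per well, rested 5hr at 37 C, then exposed to compounds in DMSO for 24 hr at 37 C. Luciferase activity read by One-Glo luminescence after 30 min at room temperature.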

Assay [15] concerns the target Nuclear receptor subfamily 1 group I member 2 (Homo sapiens) (UniProt O75469). Nature of the assay: CYP3A4 induction through human pregnane X receptor (PXR) by small molecules, qHTS assay (AID 1346984). Further: nearly all actives have a fitted effect of over 40% in size. The essentials:
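After 24 h at 37C with compound, DPX-2 cells (HepG2, co-transfected PXR response element and CYP3A4 promoter-luciferase) got 3uM final P450-Glo Luciferin-IPA for 3 h; One-Glo luminescence followed.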

Assay [16] has the same target. Kind of assay: Human pregnane X receptor (PXR) activation by small molecules, qHTS assay (AID 1346985). Further: nearly all actives have a fitted effect of over 40% in size. The essentials:
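DPX-2 cells (HepG2 co-transfected with a PXR response element and a CYP3A4-promoter luciferase construct) were seeded at 2,000 per well, rested 5 hr at 37C, then exposed to DMSO-dissolved compounds for 24 hr. Activation was read as luciferase luminescence.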

Where “and” joins values, the source holds several entries; their conditions need not be identical. Identical values can stand only once. Records with an inconclusive call do not appear. Where a structure was tested more than once in an assay, its records may differ in their call. Calls of active or inactive are those of the source. Unless noted, the call rests on the fitted dose curve; in most records, active means well fitted curve in the direction sought with a large enough effect in the repeat runs; inconclusive means weak or mixed curves; inactive means no such curve, though single readings can be large; an effect the other way counts as inactive or inconclusive.
On the % scale 0 is the no-effect control and ±100 the full control effect.

Chain of Acetylcholinesterase (Homo sapiens) (P22303 whole entry, looked up): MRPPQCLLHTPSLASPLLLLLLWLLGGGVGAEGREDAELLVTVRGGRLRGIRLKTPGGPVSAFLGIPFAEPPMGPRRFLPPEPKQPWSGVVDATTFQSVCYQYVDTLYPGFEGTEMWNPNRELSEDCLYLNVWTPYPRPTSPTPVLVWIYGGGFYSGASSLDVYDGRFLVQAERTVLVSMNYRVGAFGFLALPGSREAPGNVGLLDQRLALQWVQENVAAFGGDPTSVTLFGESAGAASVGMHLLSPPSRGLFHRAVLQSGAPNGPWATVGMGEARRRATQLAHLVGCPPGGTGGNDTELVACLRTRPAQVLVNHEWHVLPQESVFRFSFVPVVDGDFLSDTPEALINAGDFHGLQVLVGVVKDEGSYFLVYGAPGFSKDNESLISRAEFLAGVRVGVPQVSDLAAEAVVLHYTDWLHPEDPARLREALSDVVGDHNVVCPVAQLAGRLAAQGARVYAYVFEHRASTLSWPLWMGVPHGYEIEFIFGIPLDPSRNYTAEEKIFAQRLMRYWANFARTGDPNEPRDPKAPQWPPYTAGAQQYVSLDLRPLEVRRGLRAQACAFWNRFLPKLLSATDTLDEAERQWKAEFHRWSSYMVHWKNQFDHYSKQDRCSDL
Chain of Cytochrome P450 3A4 (Homo sapiens) (P08684 whole entry, looked up): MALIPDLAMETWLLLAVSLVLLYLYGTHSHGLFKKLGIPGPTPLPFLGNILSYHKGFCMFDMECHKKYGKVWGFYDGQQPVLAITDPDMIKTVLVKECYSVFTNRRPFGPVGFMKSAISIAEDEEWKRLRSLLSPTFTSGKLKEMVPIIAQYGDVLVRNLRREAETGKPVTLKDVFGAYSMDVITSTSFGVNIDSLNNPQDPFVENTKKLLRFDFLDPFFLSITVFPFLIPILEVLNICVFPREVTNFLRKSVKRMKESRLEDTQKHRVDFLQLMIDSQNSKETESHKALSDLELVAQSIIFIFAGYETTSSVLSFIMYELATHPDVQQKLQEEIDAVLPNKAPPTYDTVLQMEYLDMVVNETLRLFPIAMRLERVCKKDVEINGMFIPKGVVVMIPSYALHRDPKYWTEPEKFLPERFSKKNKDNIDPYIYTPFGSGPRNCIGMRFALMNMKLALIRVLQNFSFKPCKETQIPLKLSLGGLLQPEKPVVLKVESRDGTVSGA
Chain of Cytochrome P450 2D6 (Homo sapiens) (P10635 whole entry, looked up): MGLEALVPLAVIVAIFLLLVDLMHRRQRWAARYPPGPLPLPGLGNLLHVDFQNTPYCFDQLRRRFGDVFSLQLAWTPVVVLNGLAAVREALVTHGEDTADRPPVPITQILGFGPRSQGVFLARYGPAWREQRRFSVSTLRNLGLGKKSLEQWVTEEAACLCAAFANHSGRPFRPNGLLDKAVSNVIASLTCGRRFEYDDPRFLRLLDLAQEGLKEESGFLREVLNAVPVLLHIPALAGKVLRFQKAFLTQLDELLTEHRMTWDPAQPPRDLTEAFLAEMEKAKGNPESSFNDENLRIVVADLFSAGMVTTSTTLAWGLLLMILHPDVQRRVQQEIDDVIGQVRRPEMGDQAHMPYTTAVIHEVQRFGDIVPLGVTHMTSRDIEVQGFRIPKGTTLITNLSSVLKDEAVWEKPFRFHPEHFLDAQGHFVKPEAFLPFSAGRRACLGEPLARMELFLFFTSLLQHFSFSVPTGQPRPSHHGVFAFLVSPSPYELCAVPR
Chain of Nuclear receptor subfamily 1 group I member 2 (Homo sapiens) (O75469 whole entry, looked up): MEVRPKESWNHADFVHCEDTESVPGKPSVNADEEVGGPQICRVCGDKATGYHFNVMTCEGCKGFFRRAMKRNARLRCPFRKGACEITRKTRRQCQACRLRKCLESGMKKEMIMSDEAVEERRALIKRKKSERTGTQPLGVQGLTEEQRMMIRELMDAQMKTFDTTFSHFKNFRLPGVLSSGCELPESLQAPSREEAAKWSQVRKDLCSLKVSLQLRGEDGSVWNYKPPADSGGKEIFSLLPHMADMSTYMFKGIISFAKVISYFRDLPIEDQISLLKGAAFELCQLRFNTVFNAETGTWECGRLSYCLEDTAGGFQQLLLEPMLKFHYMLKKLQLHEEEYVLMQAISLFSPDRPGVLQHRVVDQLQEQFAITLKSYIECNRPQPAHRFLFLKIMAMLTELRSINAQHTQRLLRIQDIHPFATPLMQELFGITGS
Chain of Cytochrome P450 2C9 (Homo sapiens) (P11712 whole entry, looked up): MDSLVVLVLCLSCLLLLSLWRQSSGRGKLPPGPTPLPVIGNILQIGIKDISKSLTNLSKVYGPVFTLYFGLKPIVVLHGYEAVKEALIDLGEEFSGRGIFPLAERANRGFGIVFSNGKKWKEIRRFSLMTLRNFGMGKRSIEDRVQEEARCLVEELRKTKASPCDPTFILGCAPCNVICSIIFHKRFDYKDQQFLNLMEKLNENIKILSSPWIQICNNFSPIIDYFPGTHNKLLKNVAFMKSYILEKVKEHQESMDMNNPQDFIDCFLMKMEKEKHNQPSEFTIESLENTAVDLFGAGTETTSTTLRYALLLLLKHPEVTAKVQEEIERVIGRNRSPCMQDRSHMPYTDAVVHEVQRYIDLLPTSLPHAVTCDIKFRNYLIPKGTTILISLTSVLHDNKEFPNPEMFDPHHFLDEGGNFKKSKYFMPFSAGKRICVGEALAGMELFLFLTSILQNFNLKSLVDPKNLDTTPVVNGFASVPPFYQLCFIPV
Chain of Cytochrome P450 1A2 (Homo sapiens) (P05177 whole entry, looked up): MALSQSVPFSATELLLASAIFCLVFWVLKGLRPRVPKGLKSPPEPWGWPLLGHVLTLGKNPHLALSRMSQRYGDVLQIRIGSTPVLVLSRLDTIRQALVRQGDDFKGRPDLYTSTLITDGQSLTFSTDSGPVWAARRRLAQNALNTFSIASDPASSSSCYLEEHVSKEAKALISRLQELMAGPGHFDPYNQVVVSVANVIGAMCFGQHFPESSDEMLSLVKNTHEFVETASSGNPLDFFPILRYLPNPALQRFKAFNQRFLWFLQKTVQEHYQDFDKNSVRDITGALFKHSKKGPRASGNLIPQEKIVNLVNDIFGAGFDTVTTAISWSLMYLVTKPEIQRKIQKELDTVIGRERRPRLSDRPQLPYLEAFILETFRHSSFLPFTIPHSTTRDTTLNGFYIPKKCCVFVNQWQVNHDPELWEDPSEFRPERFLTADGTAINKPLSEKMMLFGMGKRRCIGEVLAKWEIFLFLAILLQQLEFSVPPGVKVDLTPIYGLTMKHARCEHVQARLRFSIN
Chain of Cytochrome P450 2C19 (Homo sapiens) (P33261 whole entry, looked up): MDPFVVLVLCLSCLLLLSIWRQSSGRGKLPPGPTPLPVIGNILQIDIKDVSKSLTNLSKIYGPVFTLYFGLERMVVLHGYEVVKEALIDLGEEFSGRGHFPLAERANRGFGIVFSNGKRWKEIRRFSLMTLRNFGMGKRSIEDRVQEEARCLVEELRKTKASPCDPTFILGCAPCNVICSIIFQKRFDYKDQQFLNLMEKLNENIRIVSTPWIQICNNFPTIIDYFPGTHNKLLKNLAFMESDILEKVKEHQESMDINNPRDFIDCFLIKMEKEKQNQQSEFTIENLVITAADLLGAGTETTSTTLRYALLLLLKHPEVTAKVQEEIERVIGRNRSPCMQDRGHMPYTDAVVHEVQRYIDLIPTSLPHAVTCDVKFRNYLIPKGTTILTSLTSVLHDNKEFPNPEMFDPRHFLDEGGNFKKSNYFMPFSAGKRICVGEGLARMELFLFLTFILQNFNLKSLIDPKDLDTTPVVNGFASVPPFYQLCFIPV
Chain of Voltage-gated inwardly rectifying potassium channel KCNH2 (Homo sapiens) (Q12809 whole entry, looked up): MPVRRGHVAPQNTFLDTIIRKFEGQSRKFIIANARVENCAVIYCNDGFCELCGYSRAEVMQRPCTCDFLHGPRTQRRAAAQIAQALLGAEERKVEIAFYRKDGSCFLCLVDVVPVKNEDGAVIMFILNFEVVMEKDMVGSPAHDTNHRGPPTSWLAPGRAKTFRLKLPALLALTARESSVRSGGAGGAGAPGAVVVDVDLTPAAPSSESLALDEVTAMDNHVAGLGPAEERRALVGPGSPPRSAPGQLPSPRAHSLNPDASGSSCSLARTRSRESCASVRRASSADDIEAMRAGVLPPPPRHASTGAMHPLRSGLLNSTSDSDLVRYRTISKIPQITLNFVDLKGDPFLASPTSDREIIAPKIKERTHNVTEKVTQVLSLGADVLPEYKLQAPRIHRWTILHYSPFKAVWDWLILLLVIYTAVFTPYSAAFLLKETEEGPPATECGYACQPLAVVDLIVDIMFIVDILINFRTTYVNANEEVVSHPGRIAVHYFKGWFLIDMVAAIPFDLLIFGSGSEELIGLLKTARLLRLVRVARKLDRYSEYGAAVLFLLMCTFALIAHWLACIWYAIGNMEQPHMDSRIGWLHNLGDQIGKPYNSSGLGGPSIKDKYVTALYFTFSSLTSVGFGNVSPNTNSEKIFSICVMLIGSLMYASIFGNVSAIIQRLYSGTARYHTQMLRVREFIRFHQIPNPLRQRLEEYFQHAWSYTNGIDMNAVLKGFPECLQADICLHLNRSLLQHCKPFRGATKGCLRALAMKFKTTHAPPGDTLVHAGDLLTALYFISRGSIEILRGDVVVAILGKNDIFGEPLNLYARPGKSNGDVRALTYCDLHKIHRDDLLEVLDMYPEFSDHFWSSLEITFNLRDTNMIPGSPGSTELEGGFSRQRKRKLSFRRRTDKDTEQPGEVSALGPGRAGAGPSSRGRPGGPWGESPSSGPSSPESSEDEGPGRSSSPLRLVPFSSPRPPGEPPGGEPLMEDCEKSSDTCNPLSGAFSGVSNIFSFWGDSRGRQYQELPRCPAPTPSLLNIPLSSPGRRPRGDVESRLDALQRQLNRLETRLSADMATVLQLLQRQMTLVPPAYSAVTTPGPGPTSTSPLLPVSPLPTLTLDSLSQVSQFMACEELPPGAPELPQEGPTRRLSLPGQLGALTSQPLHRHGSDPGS

Regarding `C=CCO`, the outcome in assay [1] was inactive. In addition, the Potency entry in assay [2], in assay [3], in assay [4], in assay [5], in assay [6] and in [7] was “inactive” in each case. Moreover, the Potency result in [8], in assay [9] and in assay [10] was “inactive” each time.

On to `Cc1cc(-c2cc(C)c(N)c(C)c2)cc(C)c1N`, for which the result in assay [1] was inactive. Further, the Potency result in assay [2], in assay [4], in [5], in assay [6], in [7] and in assay [13] was “inactive” each time. In addition, the Potency in [3] is 54.6 µM (active) and 26.8 µM (active); in [9] it was 10.1 µM (active) and 8.78 µM (active); in assay [11] it was 40 µM (active) and 22 µM (active); in assay [12], 712 nM (active) and 311 nM (active); in assay [10] it was 34.9 µM (active).

For the compound `CN(C)[C@@H]1C(=O)C(C(N)=O)=C(O)[C@@]2(O)C(=O)C3=C(O)c4c(O)cccc4[C@@](C)(O)[C@H]3C[C@@H]12`, the result in assay [1] and in assay [15] was inactive. The Potency entry in assay [2], in assay [3], in assay [16], in [9], in [13] and in [10] was “inactive” in each case. In addition, the max activation in [14] is -1.09% (inactive). In assay [8], the Potency was 31.8 µM (active) and inactive and 19.5 µM (active).

For the compound `CON(C)C(=O)Nc1ccc(Cl)c(Cl)c1`, the result in [1] was inactive. The Potency entry in assay [2], in assay [4], in assay [5], in assay [6], in [7] and in assay [8] was “inactive” in each case. In addition, the Potency result in [13] and in assay [10] was “inactive” each time. Moreover, the Potency in [3] is 61.4 µM (active) and 54.5 µM (active); in assay [9] it was 16 µM (active) and 39.9 µM (active).

`CCCN(CCC)c1c([N+](=O)[O-])cc(C(F)(F)F)cc1[N+](=O)[O-]`: the compound was called inactive in assay [1]. Besides, the Potency entry in assay [2], in assay [4], in [5], in [6], in assay [7] and in assay [8] was “inactive” each time. Moreover, the Potency result in [13] was “inactive”. Moreover, the Potency in assay [3] is 30.6 µM (active); in [9] it was 39.8 µM (active) and 35.6 µM (active); in assay [11] it was 22.4 µM (active).

As to `c1ccc(-c2ccccc2)cc1`, the compound was called inactive in assay [1]. Moreover, the Potency result in assay [2], in assay [3], in [4], in assay [5], in assay [6] and in assay [7] was “inactive” in each case. For the same compound, the Potency entry in assay [9], in [12], in assay [13] and in [10] was “inactive” throughout.

`O=c1n(Cl)c(=O)n(Cl)c(=O)n1Cl`: the call in [1] and in assay [15] was inactive. Also, the Potency entry in assay [2], in assay [3], in assay [16], in assay [4], in assay [5] and in [6] was “inactive” each time. For the same compound, the Potency entry in assay [7], in [8], in assay [9], in assay [11], in assay [12] and in assay [10] was “inactive” throughout. In addition, the max activation in [14] is 0.0046% (inactive).

In the case of `O=c1[nH]c(=O)[nH]c(=O)[nH]1`, the compound was classed as inactive in assay [1]. In addition, the Potency result in assay [2], in [3], in assay [4], in [5], in assay [6] and in assay [7] was “inactive” in each case. Further, the Potency result in assay [9] and in assay [10] was “inactive” each time.

Consider `O=NN1CCCCCCC1`, for which the call in assay [1] was inactive. Also, the Potency entry in assay [2], in assay [3], in [4], in assay [5], in assay [6] and in [7] was “inactive” in each case. Besides, the Potency entry in [9], in [11], in assay [12], in assay [13] and in assay [10] was “inactive” in each case.

For the origin of these results see PubChem BioAssay (Tox21).
